# NPC1 prom act = qHTS Assay for NPC1 Promoter Activators | Huh7 NPC1 promoter luciferase reporter, 24 h | Potency, µM (highest dose often 9.22 µM), without a hit: top-dose activation, actives largely listed as activators | 320,000 compounds, 2.4% hits | AID 485313, 2010; also: % of control where 0% means no effect; nearly all actives have a fitted effect of over 60% in size
#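 Huh7 cells stably carrying NPC1 promoter–luciferase, plated in Opti-MEM with 10% FBS for 2 h, were exposed to compound in DMSO for 24 h at 37 °C; luciferase reagent was added for 10 min and luminescence read.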
# ELG1 genotox = qHTS screen for small molecules that induce genotoxicity in human embryonic kidney (HEK293T) cells expressing luciferase-tagged ELG1; HEK293T ELG1-luciferase reporter, luminescence, 16 h; Potency, µM (highest dose often 46 µM), for inactives: at the top dose activity change, positive = activation, most hits filed as activators; 330,000 compounds, 1.3% hits; AID 504466, 2011; also: % of control where 0% means no effect; nearly all actives have a fitted effect of over 60% in size
#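 Screening used a luciferase reporter fused to human ELG1 in HEK293T cells. Luminescence was read on a CCD plate imager after 16 hr exposure and 30 min ONE-Glo incubation.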
# FLuc modulator = qHTS profiling assay for firefly luciferase inhibitor/activator using purifed enzyme and Km concentrations of substrates (counterscreen for miR-21 project); 360,000 compounds, 6.9% hits; purified FLuc, Km substrates, luminescence inhibition; Potency, µM (highest dose often 57.5 µM), for inactives: top-dose activity change, negative = inhibition, hits mostly inhibitors; AID 588342, 2011; Luciferin 4-monooxygenase (Photinus pyralis), P08659;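 also: plate controls were vehicle for no effect and reference inhibitor for full effect; nearly all actives have a fitted effect of over 55% in size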
# Target sequence (P08659 whole entry, looked up): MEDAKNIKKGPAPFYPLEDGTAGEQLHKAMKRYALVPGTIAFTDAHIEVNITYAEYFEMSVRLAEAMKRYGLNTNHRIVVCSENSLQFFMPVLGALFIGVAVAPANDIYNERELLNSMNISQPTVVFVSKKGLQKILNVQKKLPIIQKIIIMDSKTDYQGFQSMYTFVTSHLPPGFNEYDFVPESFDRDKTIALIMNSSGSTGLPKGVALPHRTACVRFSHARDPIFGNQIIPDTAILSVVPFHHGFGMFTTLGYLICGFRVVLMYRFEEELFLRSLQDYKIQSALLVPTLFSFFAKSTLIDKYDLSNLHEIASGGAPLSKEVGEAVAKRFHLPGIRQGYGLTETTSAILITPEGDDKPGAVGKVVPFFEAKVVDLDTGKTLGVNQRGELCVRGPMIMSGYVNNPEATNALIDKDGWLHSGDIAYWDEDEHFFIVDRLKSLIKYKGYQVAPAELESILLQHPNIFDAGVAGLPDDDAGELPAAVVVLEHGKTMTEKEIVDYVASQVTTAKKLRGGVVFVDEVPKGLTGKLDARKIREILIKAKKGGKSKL
#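 Purified P. pyralis luciferase (10nM final) with 10uM D-luciferin and 10uM ATP (Km levels) in 50mM Tris acetate pH 7.5, 10mM Mg acetate, 0.01% Tween-20, 0.05% BSA; qHTS 6-point titration, ~60 µM downward; luminescence read.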
# SMN2 splice up = qHTS Assay for Enhancers of SMN2 Splice Variant Expression; HEK293 SMN2-luciferase splicing reporter, luminescence, 30-36 h; Potency, µM (titrated, usually from 46.1 µM), for the others: at the top dose activity change, positive = activation, actives largely listed as activators; 210,000 compounds, 2.8% hits; AID 1458, 2008; also: % of control where 0% means no effect; nearly all actives have a fitted effect of over 55% in size
#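 HEK293 cells carry an SMN2 […]–luciferase reporter in which exon 7 inclusion puts luciferase in frame. Cells were plated 10-12 h before compound addition, then incubated 30-36 h at 37C. ONE-Glo luminescence was read; sodium butyrate at 4.5 mM final served as control.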
# Rab9 promoter act = qHTS Assay for Rab9 Promoter Activators. 320,000 compounds, 2.8% hits. Potency, µM (doses to about 9.22 µM), for inactives: at the highest dose activation, negative = inhibition, hits mostly activators. Huh7 Rab9 promoter-luciferase reporter, luminescence, 24 h; also: % of control where 0% means no effect; nearly all actives have a fitted effect of over 60% in size
#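 Promoter activation is measured as luciferase luminescence in Huh7 cells stably transfected with a Rab9 promoter–luciferase construct, following 24 h compound exposure at 37 °C and 10 min reagent incubation at ambient temperature.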
# ELG1 repair inh = qHTS screen for small molecules that inhibit ELG1-dependent DNA repair in human embryonic kidney (HEK293T) cells expressing luciferase-tagged ELG1; HEK293T ELG1-luciferase reporter, luminescence, 16 h; DNA damage induced by 5-fluorouridine; Potency, µM (series often up to 46.1 µM), inactives show at the top dose activity change, negative = inhibition, actives largely listed as inhibitors; 330,000 compounds, 2.3% hits; also: % is scaled to controls: 0 for no effect and ±100 for the full control effect; nearly all actives have a fitted effect of over 55% in size
#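 5-Fluorouridine DNA damage + compound/DMSO, 2,000 cells/well, 16 h, 37 °C/5% CO2. ONE-Glo, 30 min RT, luminescence. Readout = decrease in reporter signal.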
# * = called active by the depositor; ? = inconclusive; . = no result given; [ ] = dose if it differs, or a comment. Sampled rows, rich in hits. Any-hit rate of the full collection: about 9.4%. Calls follow the shape of the dose curve; as a rule, active = well fitted curve in the direction sought with a large enough effect; inconclusive = small, poorly fitted or top-dose-only effect, or another doubt; inactive = no such curve, though single readings can be large; an effect the other way counts as inactive or inconclusive. Potency is read from the fitted curve at half-maximal effect.
SMILES,NPC1 prom act,ELG1 genotox,FLuc modulator,SMN2 splice up,Rab9 promoter act,ELG1 repair inh
O=C1CC(c2ccccc2)Sc2ccccc2N1Cc1ccccc1F (configuration not stated),.,.,?,-4%,.,.
O=C(Nc1ccc(C(=O)N2CCOCC2)cc1)Nc1cccc2ccccc12,13%,?,15µM*,-43%,-1%,?
COc1ccc(NS(=O)(=O)c2ccc3c(c2)n(C)c(=O)n3C)cc1,4%,6%,-3%,-13%,-3%,?
CC(=O)Oc1cccc(Nc2ncnc3ccccc23)c1,8%,4%,?,.,0%,2%
Cc1cc(OCC(=O)NNC(=O)c2ccncc2)ccc1C(C)C,-2%,2%,8.5µM*,.,-4%,9%
COc1cccc(NC(=O)Nc2ccc3nc(N4CCN(C)CC4)cc(C)c3c2)c1,.,.,12µM*,.,.,.
Cc1ccnc(NC(=O)c2c(O)c3ccccc3n(C)c2=O)c1,3.5µM*,?,3µM*,13µM*,4µM*,?
O=C(NCCOc1ccccc1)c1cc2ccccc2o1,.,.,5.4µM*,10µM*,.,.
O=c1oc2ccccc2cc1-c1ccccc1,19%,?,?,21%,?,?
Cc1c(OC(C)C(=O)NCC(O)c2ccccc2)ccc2c3c(c(=O)oc12)CCCC3 (configuration not stated),-6%,-10%,-1%,.,-5%,15µM*
c1cncc(-c2nc(NCC3CCCO3)c3ccccc3n2)c1 (configuration not stated),0%,-16%,0%,.,-7%,23µM*
CCOCCCNC(=O)c1cn(C)c2ccc(S(=O)(=O)N3CCCCC3)cc2c1=O,0%,0%,1%,.,-3%,-4%
Cc1cccc2sc(NC(=O)C3CCN(C(=O)c4ccco4)CC3)nc12,0%,-12%,?,.,-6%,13µM*
CN(C)c1ccc(N/C=C/C(=O)C(C)(C)C)cc1,4%,?,5.4µM*,-27%,28%,?
Cc1ccc(N(C)C)cc1,.,.,.,-8%,.,.
CCn1c(C(=O)N2CCC(C(=O)N3CCN(c4cc(C)ccc4C)CC3)CC2)cc2sccc21,.,.,-20%,-42%,.,.
COc1ccc(/C=C/c2ccc3ccccc3[n+]2C)cc1OC,-4%,?,17µM*,.,-11%,?
Cc1ccc(C)c(NC(=O)C(Sc2cccc[n+]2[O-])c2ccccc2)c1 (configuration not stated),-3%,0%,-4%,4%,4%,14%
COc1ccc(Cc2nc(C(=O)Nc3ccccc3)cs2)cc1,?,0%,19µM*,-67%,22%,?
N/C(=N\OC(=O)c1ccc(Cl)cc1Cl)c1ccc(Cl)cc1,1.4µM*,?,0.54µM*,22%,1.6µM*,?
CC(C)c1ccc(NC(=O)CN2C=NS(=O)(=O)c3ccccc32)cc1,.,.,0%,.,.,.
Cc1c(CCC(=O)NCCc2ccccc2F)c(=O)oc2cc(O)ccc12,.,.,-18%,3%,.,.
COC(=O)c1ccccc1NC(=O)Cn1nc(C)c2nn(-c3ccc(Cl)cc3)c(C)c2c1=O,.,.,-12%,.,.,.
COc1ccccc1C(=O)Nc1ccc(C(=O)OCc2cc(=O)n3c4c(sc3n2)CCCC4)cc1,.,.,-8%,.,.,.
CC(C)(C)NC(=O)c1cc(-c2ccc3c(c2)OCO3)nc2ccccc12,20%,1%,17µM*,.,-5%,-6%
SMILES,NPC1 prom act,ELG1 genotox,FLuc modulator,SMN2 splice up,Rab9 promoter act,ELG1 repair inh
O=C(O)c1ccc(N/N=C/c2cc(Br)cs2)cc1,0.089µM*,?,0.24µM*,.,0.1µM*,?
O=C(Cn1ncc2c3ccccc3n(Cc3cccc(Cl)c3)c2c1=O)N1CCCCC1,.,.,1%,10%,.,.
COc1ccc(-c2nc(CSCC(=O)NCc3ccco3)c(C)o2)cc1,1%,-2%,17µM*,-41%,-7%,18%
O=C(/C=C/c1cccs1)Nc1cccc(NC(=O)/C=C/c2cccs2)n1,?,-3%,1.9µM*,7.1µM*,?,16µM*
COc1ccc(Cc2nc(C(=O)Nc3ccc(Cl)cc3)cs2)cc1,-4%,?,?,-75%,0%,?
Cc1ccn2c(c1)nc(=S)n2C(=O)c1ccccc1,0.4µM*,?,0.13µM*,0.5µM*,0.25µM*,?
Cc1ccc(N2CC3=C(C2=O)C(c2ccc(Br)cc2)NC(=O)N3C)cc1 (configuration not stated),.,.,2%,9%,.,.
C(=N\Nc1ccc2nncn2n1)/c1ccco1,0%,1%,5%,.,-2%,0%
O=C(Nc1ncn[nH]1)c1cccc(F)c1,-2%,2%,0%,.,-2%,11%
CCC(C)NC(=O)c1cc2n(n1)CCCN(Cc1ccc(C)cc1)C2=O (configuration not stated),.,.,-5%,.,.,.
Cc1cccc(NC(=O)CSc2nncn2C)c1,.,.,-5%,-1%,.,.
COc1cccc2sc(NN)nc12,16%,0%,?,5%,2%,-1%
COc1ccc(C(=O)Nc2cccc(C(=O)N3CCCC3)c2)cc1,?,?,15µM*,?,22%,?
COc1cccc(C(=O)N(Cc2cccnc2)c2nc3c(OC)ccc(C)c3s2)c1OC,.,.,-2%,.,.,.
CCOc1ccc(NC(=O)c2cccc3c2C(=O)N(CCOC)C3)cc1,7%,15%,6.7µM*,-8%,21%,?
CCOC(=O)C1CCN(C(=O)/C=C/c2ccc3c(c2)OCO3)CC1,0.45µM*,?,15µM*,.,0.79µM*,?
COc1cccc(-n2c(CN3CCN(c4cccc(C)c4)C(C)C3)nc3ccc([N+](=O)[O-])cc3c2=O)c1 (configuration not stated),0%,0%,0%,-5%,-1%,12µM*
CCCNC(=O)Nc1nc(CC(=O)OCC)cs1,-4%,0%,-4%,-1%,-1%,9%
Cc1ccc(-c2nn(-c3ccccc3)cc2C(=O)NCC2CCCO2)cc1 (configuration not stated),0%,-3%,13µM*,.,0%,0%
O=C(COc1ccc(S(=O)(=O)NCc2ccccc2)cc1Cl)NCc1ccncc1,-1%,-3%,-2%,.,?,-18%
CCCC(=O)Nc1ccccc1NC(=O)c1ccc(OCC)cc1,-7%,-3%,1%,-9%,1%,?

# High-throughput results as filed in PubChem.
